Measurements as given in PubChem BioAssay (EPA / NIEHS).
Results filed as inconclusive are left out. The source made the active and inactive calls. The calls were made as follows, unless noted: active = hit-call score of the fitted dose curve at least 0.9, where 1 is the maximum; inconclusive = response in the unintended direction; inactive = score below 0.9.

What was measured:
[1] = target: Agonist Androgen Response Element (ARE), AR (gene 367) (UniProt P10275); experiment: OT_AR_ARELUC_AG_1440: Odyssey Thera (OT) 24-hour CHO-K1 Luciferase Assay for Agonist Androgen Response Element (ARE) (AID 2283379)
Sequence of Agonist Androgen Response Element (ARE), AR (gene 367) (P10275 whole entry, looked up): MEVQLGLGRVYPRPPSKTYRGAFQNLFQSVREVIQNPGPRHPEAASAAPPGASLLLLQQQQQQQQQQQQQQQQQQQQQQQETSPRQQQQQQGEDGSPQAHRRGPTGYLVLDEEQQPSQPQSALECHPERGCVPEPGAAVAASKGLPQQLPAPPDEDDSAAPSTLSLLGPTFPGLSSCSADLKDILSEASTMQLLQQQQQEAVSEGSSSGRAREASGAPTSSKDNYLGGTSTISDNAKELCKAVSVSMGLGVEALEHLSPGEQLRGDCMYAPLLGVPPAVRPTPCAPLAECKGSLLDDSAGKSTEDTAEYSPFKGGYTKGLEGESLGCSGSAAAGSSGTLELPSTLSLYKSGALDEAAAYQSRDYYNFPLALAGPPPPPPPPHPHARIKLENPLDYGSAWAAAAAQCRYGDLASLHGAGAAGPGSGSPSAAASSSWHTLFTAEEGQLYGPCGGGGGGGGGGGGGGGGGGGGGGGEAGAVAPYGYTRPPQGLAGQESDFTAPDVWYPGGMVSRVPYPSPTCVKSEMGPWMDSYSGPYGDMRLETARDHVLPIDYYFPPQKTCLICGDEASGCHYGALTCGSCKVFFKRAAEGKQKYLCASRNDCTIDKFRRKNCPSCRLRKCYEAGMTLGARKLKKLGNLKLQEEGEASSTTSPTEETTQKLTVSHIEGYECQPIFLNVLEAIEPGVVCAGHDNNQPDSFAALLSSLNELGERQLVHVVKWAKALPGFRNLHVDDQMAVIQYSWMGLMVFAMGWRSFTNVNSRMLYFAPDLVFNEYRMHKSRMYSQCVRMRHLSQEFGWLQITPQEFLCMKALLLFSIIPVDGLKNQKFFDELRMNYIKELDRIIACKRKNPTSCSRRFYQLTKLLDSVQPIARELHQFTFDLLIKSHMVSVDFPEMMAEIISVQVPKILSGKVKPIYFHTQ
How it was run: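 CHO-K1 cells carrying an ARE-driven luciferase reporter were exposed to compounds for 24 h. Luminescence was then read after adding a D-luciferin/ATP mix, and activity was scored as a gain in signal over DMSO vehicle.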

[2] = target: Estrogen receptor beta (Homo sapiens) (UniProt Q92731); experiment: OT_ER_ERbERb_1440: Odyssey Thera (OT) 24-hour HEK293T Protein-Complementation Assay for Estrogen Receptor-beta/-beta Homodimer (AID 2283380);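 also: scored as signal increase over DMSO baseline for both agonists and antagonists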
Sequence of Estrogen receptor beta (Homo sapiens) (Q92731 whole entry, looked up, the tested form may be a part): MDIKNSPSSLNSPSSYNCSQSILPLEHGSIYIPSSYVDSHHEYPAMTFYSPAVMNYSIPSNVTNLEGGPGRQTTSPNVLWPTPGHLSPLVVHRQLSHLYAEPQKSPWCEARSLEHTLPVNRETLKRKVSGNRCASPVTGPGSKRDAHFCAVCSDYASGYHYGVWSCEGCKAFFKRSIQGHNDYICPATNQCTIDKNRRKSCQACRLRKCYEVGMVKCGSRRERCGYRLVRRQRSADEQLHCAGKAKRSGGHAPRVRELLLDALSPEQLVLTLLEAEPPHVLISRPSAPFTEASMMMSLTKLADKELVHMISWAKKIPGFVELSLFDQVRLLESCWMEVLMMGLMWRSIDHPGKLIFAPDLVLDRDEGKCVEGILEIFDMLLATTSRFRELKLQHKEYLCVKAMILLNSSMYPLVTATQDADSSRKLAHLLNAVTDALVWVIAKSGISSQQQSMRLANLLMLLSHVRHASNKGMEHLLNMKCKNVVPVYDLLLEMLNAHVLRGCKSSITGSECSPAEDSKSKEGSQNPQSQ
How it was run: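 HEK293T cells stably expressing ER beta LBD (aa 310-547) homodimer fragment-complementation reporter, dosed 24 h. Cells formaldehyde-fixed, Draq5-stained; gain in nuclear (agonist) or nuclear plus cytoplasmic (antagonist) fluorescence versus DMSO read by laser scanning cytometry.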

[3] = target: Estrogen receptor (Homo sapiens) (UniProt P03372); experiment: OT_ERa_GFPERaERE_0480: Odyssey Thera (OT) 8-hour HeLa Transcription Induction Assay for Estrogen Receptor (AID 2283381; active = hit-call score of the fitted dose curve at least 0.9, where 1 is the maximum; inactive = score below 0.9)
Sequence of Estrogen receptor (Homo sapiens) (P03372 whole entry, looked up): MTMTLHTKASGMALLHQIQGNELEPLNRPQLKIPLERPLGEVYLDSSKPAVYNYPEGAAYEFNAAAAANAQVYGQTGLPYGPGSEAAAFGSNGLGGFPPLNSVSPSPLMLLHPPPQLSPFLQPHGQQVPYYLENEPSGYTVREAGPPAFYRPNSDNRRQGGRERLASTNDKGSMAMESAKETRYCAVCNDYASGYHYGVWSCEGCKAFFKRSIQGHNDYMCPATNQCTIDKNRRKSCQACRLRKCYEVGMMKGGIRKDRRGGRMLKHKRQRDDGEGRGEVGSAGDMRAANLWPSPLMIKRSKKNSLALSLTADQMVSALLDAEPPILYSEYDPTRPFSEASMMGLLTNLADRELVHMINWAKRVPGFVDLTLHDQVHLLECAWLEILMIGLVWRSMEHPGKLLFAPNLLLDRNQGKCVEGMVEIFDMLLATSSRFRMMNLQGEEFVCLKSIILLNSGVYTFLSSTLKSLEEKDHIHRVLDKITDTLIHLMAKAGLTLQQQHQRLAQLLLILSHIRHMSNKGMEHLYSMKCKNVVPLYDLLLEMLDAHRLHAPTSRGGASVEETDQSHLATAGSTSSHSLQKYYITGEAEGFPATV
How it was run: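 Fluorescent reporter signal, imaged by microscopy and scored with image-analysis algorithms, was taken 8 h after chemical dosing of HeLa cells; activity was fitted upward relative to DMSO.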

[4] = target: Estrogen receptor (Homo sapiens) (UniProt P03372); experiment: OT_ERa_GFPERaERE_0120: Odyssey Thera (OT) 2-hour HeLa Transcription Induction Assay for Estrogen Receptor (AID 2283382)
How it was run: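 HeLa, 384-well, 2 h chemical exposure; GFP reporter induction (ERE), fluorescence microscopy; high content image analysis; positive fitting direction vs DMSO.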

[5] = target: Bile acid receptor (Homo sapiens) (UniProt Q96RI1); experiment: OT_FXR_FXRSRC1_0480: Odyssey Thera (OT) 8-hour HEK293T Protein-Complementation Assay for Farnesoid X receptor/SRC-1 Co-activator (AID 2283383)
Sequence of Bile acid receptor (Homo sapiens) (Q96RI1 whole entry, looked up, the tested form may be a part): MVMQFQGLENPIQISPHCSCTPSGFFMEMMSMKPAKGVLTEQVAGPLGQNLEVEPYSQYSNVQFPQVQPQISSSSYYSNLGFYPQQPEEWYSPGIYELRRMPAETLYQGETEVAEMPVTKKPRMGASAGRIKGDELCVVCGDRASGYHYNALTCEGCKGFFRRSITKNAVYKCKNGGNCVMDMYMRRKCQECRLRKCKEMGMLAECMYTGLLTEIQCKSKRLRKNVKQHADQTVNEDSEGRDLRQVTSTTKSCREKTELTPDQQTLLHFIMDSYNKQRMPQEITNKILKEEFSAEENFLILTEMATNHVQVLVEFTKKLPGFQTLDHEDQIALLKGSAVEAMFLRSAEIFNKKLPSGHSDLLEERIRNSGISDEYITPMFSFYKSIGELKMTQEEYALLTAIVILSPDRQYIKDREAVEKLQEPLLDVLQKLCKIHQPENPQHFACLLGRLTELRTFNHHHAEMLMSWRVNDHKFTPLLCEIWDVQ
How it was run: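 Human kidney HEK293T cells carried FXR/SRC-1 fragment-complementation constructs. Compounds were added and incubated 8 h. Reporter reassembly upon receptor–co-activator interaction was then quantified by fluorescence, with curves fitted in the positive direction relative to DMSO.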

[6] = target: Bile acid receptor (Homo sapiens) (UniProt Q96RI1); experiment: OT_FXR_FXRSRC1_1440: Odyssey Thera (OT) 24-hour HEK293T Protein-Complementation Assay for Farnesoid X receptor/SRC-1 Co-activator (AID 2283384)
How it was run: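 Compounds are applied to human kidney HEK293T cells expressing bait and prey fused to reporter protein fragments; after 24 h, reconstituted reporter fluorescence is measured. Activity is fitted as signal gain over DMSO.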

[7] = target: Retinoic acid receptor RXR-alpha (Homo sapiens) (UniProt P19793); experiment: OT_NURR1_NURR1RXRa_0480: Odyssey Thera (OT) 8-hour HEK293T Protein Complementation Assay for Nurr1/retinoid X receptor (RXR) (AID 2283385)
Sequence of Retinoic acid receptor RXR-alpha (Homo sapiens) (P19793 whole entry, looked up, the tested form may be a part): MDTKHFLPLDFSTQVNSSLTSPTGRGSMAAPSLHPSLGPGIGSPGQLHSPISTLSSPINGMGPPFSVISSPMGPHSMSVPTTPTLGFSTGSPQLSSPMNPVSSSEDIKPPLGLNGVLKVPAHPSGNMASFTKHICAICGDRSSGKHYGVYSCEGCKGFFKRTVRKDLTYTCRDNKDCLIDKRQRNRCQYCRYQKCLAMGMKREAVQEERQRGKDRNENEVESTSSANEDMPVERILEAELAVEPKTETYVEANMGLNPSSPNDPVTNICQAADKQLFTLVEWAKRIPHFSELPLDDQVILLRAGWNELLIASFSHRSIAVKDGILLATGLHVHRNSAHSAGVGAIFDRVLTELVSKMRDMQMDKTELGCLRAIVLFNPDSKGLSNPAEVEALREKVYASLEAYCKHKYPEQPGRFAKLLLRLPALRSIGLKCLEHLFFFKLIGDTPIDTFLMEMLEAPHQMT
How it was run: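 8 h compound exposure, HEK293T; Nurr1/RXRα fragment complementation; fluorescence intensity; positive fitting direction vs DMSO baseline.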

[8] = target: Retinoic acid receptor RXR-alpha (Homo sapiens) (UniProt P19793); experiment: OT_NURR1_NURR1RXRa_1440: Odyssey Thera (OT) 24-hour HEK293T Protein Complementation Assay for Nurr1/retinoid X receptor (RXR) (AID 2283386)
How it was run: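 Interaction of Nurr1 with RXRα brings fused reporter fragments together in human HEK293T cells, restoring a functional reporter. Fluorescence intensity is measured 24 h after chemical treatment, and values are analysed in the positive direction against DMSO.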

[9] = target: Peroxisome proliferator-activated receptor gamma (Homo sapiens) (UniProt P37231); experiment: OT_PPARg_PPARgSRC1_0480: Odyssey Thera (OT) 8-hour Protein-Complementation Assay for Peroxisome Proliferator-activated Receptor Gamma / SRC-1 Co-activator (AID 2283387);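 also: nuclear to cytoplasmic split Venus YFP fluorescence ratio reporting PPARg SRC-1 interaction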
Sequence of Peroxisome proliferator-activated receptor gamma (Homo sapiens) (P37231 whole entry, looked up, the tested form may be a part): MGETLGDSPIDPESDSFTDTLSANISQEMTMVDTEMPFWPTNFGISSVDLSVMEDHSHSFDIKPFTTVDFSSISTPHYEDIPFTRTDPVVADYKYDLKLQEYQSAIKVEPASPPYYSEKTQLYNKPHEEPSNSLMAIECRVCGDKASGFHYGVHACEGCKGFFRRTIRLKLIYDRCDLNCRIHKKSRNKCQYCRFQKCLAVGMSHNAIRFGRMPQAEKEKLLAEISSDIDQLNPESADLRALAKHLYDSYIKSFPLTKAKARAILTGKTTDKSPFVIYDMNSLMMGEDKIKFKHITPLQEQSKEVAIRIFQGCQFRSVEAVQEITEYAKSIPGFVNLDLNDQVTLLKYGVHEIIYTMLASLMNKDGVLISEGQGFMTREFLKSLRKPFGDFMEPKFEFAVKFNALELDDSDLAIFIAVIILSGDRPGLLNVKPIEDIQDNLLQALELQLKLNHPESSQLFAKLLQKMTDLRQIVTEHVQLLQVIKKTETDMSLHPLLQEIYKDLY
How it was run: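 Protein-fragment complementation of split Venus YFP reports PPARg/SRC-1 interaction in HEK293T (transfected 48 h before treatment), exposed 8 h. Readout: N/C fluorescence ratio at 488 nm from imaging, Draq5 for segmentation, positive fit relative to DMSO.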

[10] = target: Peroxisome proliferator-activated receptor gamma (Homo sapiens) (UniProt P37231); experiment: OT_PPARg_PPARgSRC1_1440: Odyssey Thera (OT) 24-hour Protein-Complementation Assay for Peroxisome Proliferator-activated Receptor Gamma/ SRC-1 Co-activator (AID 2283388);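 also: nuclear to cytoplasmic ratio of reconstituted Venus YFP fluorescence in fixed imaged cells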
How it was run: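 Transient HEK293T, YFP fragments 1-158/159-239 (mutant IFP1/IFP2) fused to PPARg/SRC-1; 24 h dosing; fix 4% formaldehyde, Draq5; Opera imaging 488/635 nm; N/C ratio, gain vs DMSO.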

Measured: AC50

CC1COC(=O)O1 (configuration not stated)
inactive: [1] | [2] | [3] | [4] | [5] | [6] | [7] | [8] | [9] | [10]

COc1cc(OC)c2ccc(=O)oc2c1
inactive: [1] | [2] | [3] | [4] | [7] | [8] | [9]

OC[C@H]1O[C@@H](O[C@H]2[C@H](O)[C@@H](O)[C@H](O)O[C@@H]2CO)[C@H](O)[C@@H](O)[C@H]1O
inactive: [1] | [2] | [3] | [4] | [5] | [6] | [9] | [10]

CCCCCC(=O)O[C@]1(C(C)=O)CC[C@H]2[C@@H]3CCC4=CC(=O)CC[C@]4(C)[C@H]3CC[C@@]21C
active: [2] 12.6 µM | [5] 5.16 µM | [6] 11.6 µM | [7] 11.9 µM | [8] 26.3 µM
inactive: [3] | [4] | [9] | [10]

CC(CCO)CC(C)(C)C (configuration not stated)
active: [2] 39 µM
inactive: [1] | [3] | [4] | [9] | [10]

CCCCCCOc1ccc(O)cc1
inactive: [1] | [7] | [8] | [9] | [10]
active: [2] 12 µM | [3] 88.9 µM | [4] 69.5 µM

O=S(=O)(O)c1cc(S(=O)(=O)O)c2c(N=Nc3ccccc3)c(O)ccc2c1
inactive: [2] | [3] | [4] | [5]

c1ccc(Cc2ccccc2)cc1
inactive: [2] | [3] | [6] | [7]
active: [4] 7.03 µM

NC(=O)c1cccnc1
inactive: [2] | [3] | [4] | [5] | [6] | [7] | [9]
active: [8] 82.4 µM

CCC(C)(CCCC(C)C)OC(C)=O (configuration not stated)
inactive: [2] | [3] | [4] | [5] | [6] | [7] | [9] | [10]

CCCCCCCCOS(=O)(=O)O
inactive: [2] | [3] | [4] | [5] | [6] | [9]

CC(=O)C1=C(C)[C@@H]2C[C@@]3(C1)[C@H](C)CC[C@H]3C2(C)C
active: [2] 12.7 µM | [5] 37.2 µM | [7] 72.4 µM | [8] 90 µM
inactive: [3] | [4] | [6] | [9] | [10]

CCc1cccc(O)c1
inactive: [2] | [3] | [4] | [5] | [6] | [8] | [9] | [10]

CCCCCCCCCO
inactive: [2] | [3] | [4] | [5] | [7] | [8] | [9] | [10]

CC(C)(CO)CO
inactive: [1] | [2] | [3] | [4] | [7] | [8]

CC1=CCC(C(C)(C)O)CC1 (configuration not stated)
inactive: [1] | [3] | [4] | [5] | [6] | [7] | [8] | [9]

O=C1OC2(c3ccc(O)cc3Oc3cc(O)ccc32)c2ccccc21
active: [5] 13.1 µM | [6] 11.4 µM
inactive: [2] | [3] | [4] | [9]

CC12CCC(C1)C(C)(C)C2O (configuration not stated)
inactive: [2] | [3] | [4] | [6] | [7] | [8] | [9]

CCC(C)(C)C1CCC(=O)CC1
inactive: [1] | [3] | [4] | [7] | [8] | [9] | [10]

CCCCCC1CCC(=O)O1 (configuration not stated)
inactive: [2] | [3] | [4] | [5] | [7] | [8] | [9]

CCC(C)(C)C1CCC(OC)CC1 (configuration not stated)
inactive: [2] | [3] | [4] | [5] | [6] | [7] | [8] | [9]

COC(=O)c1cccc(C(=O)OC)c1
active: [1] 1.63 µM
inactive: [2] | [3] | [4] | [8] | [9]

CC(=O)c1ccc2ccccc2c1
inactive: [2] | [3] | [4] | [5] | [6] | [8] | [9]

CCO[Si](CC)(OCC)OCC
inactive: [1] | [2] | [3] | [4] | [7] | [8]

CCC(=O)OC(C)(C)C1CC=C(C)CC1 (configuration not stated)
active: [5] 83.9 µM
inactive: [2] | [3] | [4] | [6] | [8] | [9] | [10]

COc1ccccc1O
inactive: [2] | [3] | [4] | [5] | [7] | [8] | [9]

CC(=O)C1C(=O)C=C(C)OC1=O (configuration not stated)
inactive: [2] | [3] | [4] | [5] | [6] | [7] | [8] | [9]

CCCCCCCCCCOC(=O)c1ccccc1C(=O)OCCCCCCCC
inactive: [1] | [2] | [3] | [4] | [8] | [9] | [10]

CC(=O)CC(=O)N(C)C
inactive: [2] | [3] | [4] | [6] | [8]

CCCc1ccc(O)cc1
active: [2] 46.5 µM
inactive: [3] | [4] | [5] | [6] | [7] | [8] | [9]

CCOCC(C)O (configuration not stated)
inactive: [2] | [3] | [4] | [6] | [7] | [8] | [9] | [10]

COc1ccc2[nH]cc(CCNC(C)=O)c2c1
inactive: [2] | [3] | [4] | [5] | [6] | [8] | [9] | [10]

CCCCC/C=C\C=C\C(=O)OCC
inactive: [4] | [7] | [9] | [10]
active: [2] 12.5 µM | [3] 95.6 µM | [6] 81 µM

FC(F)(F)c1ccc(Cl)c(Cl)c1
inactive: [1] | [2] | [3] | [4] | [8] | [9] | [10]

CC(C)(C)c1cccc(O)c1
inactive: [1] | [3] | [4] | [7] | [8] | [9] | [10]

O=C(OCc1ccccc1)c1ccccc1O
active: [2] 49.7 µM
inactive: [3] | [4]

O=C(O)CS
inactive: [2] | [3] | [4] | [7] | [8] | [9]

CCCCCCCCCCCCS
active: [7] 77.6 µM | [8] 93.7 µM
inactive: [2] | [3] | [4] | [9] | [10]

OCC=Cc1ccccc1
inactive: [2] | [3] | [4] | [8] | [9]

CCCCCCCC(=O)N(C)C
inactive: [2] | [3] | [4] | [7] | [8] | [9]

CC(C)CCCC(C)(C)O
inactive: [2] | [3] | [4] | [7] | [8] | [9] | [10]

C=CCCCCCCCCC(=O)OCC
inactive: [2] | [3] | [4] | [7] | [8] | [9] | [10]

Cc1cccc(O)c1
inactive: [2] | [3] | [4] | [7] | [9]

CC(C)N(c1ccccc1)C(C)C
inactive: [2] | [3] | [4] | [8] | [9]

CC(=O)OC(C)(C)C
inactive: [2] | [3] | [4] | [7] | [10]

CCNC(=S)NCC
inactive: [2] | [3] | [4] | [7] | [8] | [9] | [10]

CC(=O)Nc1cc(S(=O)(=O)O)cc2cc(S(=O)(=O)O)c(N=Nc3ccccc3)c(O)c12
inactive: [2] | [3] | [4] | [8] | [9] | [10]
active: [7] 22.9 µM
